# Data taken from PubChem BioAssay AID2202241 (National Center for Advancing Translational Sciences (NCATS), 2025).
# Calls of active or inactive are those of the source. No rule for the calls is given here. Square brackets hold non-standard residues; d marks the D form. Peptide text beside a SMILES is read from it. * marks the point of attachment. Dolaproine = CO[C@@H]([C@@H]1CCCN1)[C@@H](C)C(=O)O; Dil = CC[C@H](C)[C@H](NC)[C@@H](CC(=O)O)OC; NMe2Val = CC(C)[C@@H](C(=O)*)N(C)C; X1 = C[C@@H](N*)[C@@H](O)c1ccccc1; NMeV = CN[C@H](C(=O)O)C(C)C
# Test: Identification of antibody-drug conjugate (ADC) payloads which are substrates of ATP-binding cassette drug efflux transporters: cell line panel data
# Details: 99 cancer cell line panel, CellTiter-Glo viability, 48 h; hits give low values
# Description: Antibody-drug conjugates (ADCs) feature an antibody recognizing a specific protein joined to a potent toxic payload. Numerous antibody-drug conjugates have received FDA approval; however, clinical resistance arises. Resistance mechanisms include decreased expression or mutation of the antibody target, impaired payload release, or increased expression of ATP-binding cassette (ABC) efflux transporters associated with multidrug resistance. We therefore sought to characterize the activity of ADC payloads across a broad set of cancer cell lines. We performed a high-throughput screen with 27 common ADC payloads against a panel of 99 cell lines to assess sensitivity to various payloads. Duocarmycin DM and PNU-159682 were exquisitely toxic across the panel of cancer cell lines of varying origins. These findings highlight the potentially broad applicability of Duocarmycin DM and PNU-159682 as ADC payloads in future ADC development.
# Compounds were sourced from Levena Biopharma (San Diego, CA), Selleck Chem (Houston, TX), ChemieTek (Indianapolis, IN), or Microsource Discovery Systems (Gaylordsville, CT). Cell line sources and culture conditions were as follows: CAL-27 (ATCC: CRL-2095) and Hs 766T (ATCC: HTB-134) were grown in DMEM media +10% FBS. RKO (ATCC: CRL-2577), A-427 (ATCC: […]), BT-20 (ATCC: HTB-19), Detroit562 (ATCC: CCL-138), HARA-B (Cytion: 300465), PA-1 (ATCC: CRL-1572), TCCSUP (ATCC: […]), UM-UC-3 (ATCC: CRL-1749), and WI-38 (ATCC: CCL-75) were grown in EMEM media +10% FBS. AGS (ATCC: CRL-1739) was grown in F12K media +10% FBS. JJN-3 (DSMZ: ACC 541) was grown in IMDM media +20% FBS. 769-P (ATCC: CRL-1933), 786-O (ATCC: CRL-1932), A-375 (ATCC: CRL-1619), A-431 (ATCC: CRL-1555), A-549 (ATCC: CCL-185), A2780 (Cytion: 300491), ACHN (ATCC: CRL-1611), BT-474 (ATCC: HTB-20), BT-549 (ATCC: HTB-122), CCRF-CEM (ATCC: CCL-119), Daudi (ATCC: CCL-213), HaCaT (Cytion: 300493), HCC38 (ATCC: CRL-2314), HCC827 (ATCC: CRL-2868), HCT15 (ATCC: CCL-225), HEL 92.1.7 (ATCC: TIB-180), Hs 352.Sk (ATCC: CRL-7250), Hs578T (ATCC: HTB-126), HT-1080 (ATCC: CCL-121), HuCC-T1 (Riken Bioresource Center: RCB1960), HuP-T3 (DSMZ: ACC 259), HuP-T4 (DSMZ: ACC 223), IM-9 (ATCC: CCL-159), JJ012 (Gift: Karina Galoian (University of Miami)), JM-1 (ATCC: CRL-10423), K-562 (ATCC: CCL-243), Kasumi-3 (ATCC: CRL-2725), KMS-12-BM (DSMZ: ACC 551), LOUCY (ATCC: CRL-2629), LoVo (ATCC: CCL-229), MCF-7 (ATCC: HTB-22), MDA-MB-231 (ATCC: HTB-26), MDA-MB-436 (ATCC: HTB-130), MDA-MB-468 (ATCC: HTB-132), MIA PaCa-2 (ATCC: CRL-1420), MM1.R (ATCC: CRL-2975), MM1.S (ATCC: CRL-2974), NALM-6 (ATCC: CRL-3273), NCI-H1299 (ATCC: CRL-5803), NCI-H1355 (ATCC: CRL-5865), NCI-H1395 (ATCC: CRL-5868), NCI-H1437 (ATCC: CRL-5872), NCI-H2122 (ATCC: CRL-5985), NCI-H2170 (ATCC: CRL-5928), NCI-H226 (ATCC: CRL-5826), NCI-H23 (ATCC: CRL-5800), NCI-H322M (NIH: NCI-60), NCI-H460 (ATCC: HTB-177), NCI-H522 (ATCC: CRL-5810), NCI-H929 (ATCC: CRL-3580), NIH 3T3 (ATCC: CRL-1658), OCI-M2 (DSMZ: ACC 619), OPM-2 (DSMZ: ACCC 50), OVCAR-3 (ATCC: HTB-161), OVCAR-4 (Gift: Phil Lorenzi MD Anderson), OVCAR-8 (Gift: Phil Lorenzi MD Anderson), Panc 10.05 (ATCC: CRL-2547), PANC-1 (ATCC: CRL-1469), Pfeiffer (ATCC: CRL-2632), PL45 (ATCC: CRL-2558), PSN1 (ATCC: CRL-3211), Raji (ATCC: CCL-86), RD (Gift: Mari Yohe NCI), RPMI-8226 (ATCC: CRM-CCL-155), RS4;11 (ATCC: CRL-1873), SK-BR-3 (ATCC: HTB-30), SK-MEL-28 (ATCC: HTB-72), SMS-CTR (Gift: Mari Yohe NCI), SNU-16 (ATCC: CRL-5974), SU-DHL-8 (ATCC: CRL-2961), SU.86.86 (ATCC: CRL-1837), SW1990 (ATCC: CRL-2172), SW403 (ATCC: CCL-230), SW480 (ATCC: CCL-228), SW579 (ATCC: HTB-107), T-47D (ATCC: HTB-133), T24 (ATCC: HTB-4), and U-937 (ATCC: CRL-1593.2) were grown in RPMI +10% FBS. U266B1 (ATCC: TIB-196) were grown in RPMI +15% FBS. ME-1 (ATCC: HB-119), MOLM-13 (DSMZ: ACC 554), AMO1 (DSMZ: ACC 538), MOLP-8 (DSMZ: ACC 569), MV4-11 (ATCC: CRL-9591), PL-21 (DSMZ: ACC 536), and L-363 (DSMZ: ACC 49) were grown in RPMI +20% FBS. […]
row,SMILES,viability AUC
1,CC[C@H](C)[C@@H]([C@@H](CC(=O)N1CCC[C@H]1[C@H](OC)[C@@H](C)C(=O)N[C@H](C)[C@@H](O)c1ccccc1)OC)N(C)C(=O)[C@@H](NC(=O)[C@H](C(C)C)N(C)C)C(C)C,699 (active)
2,COc1cc2cc(c1Cl)N(C)C(=O)C[C@H](OC(=O)C(C)C)[C@]1(C)O[C@H]1[C@H](C)[C@@H]1C[C@@](O)(NC(=O)O1)[C@H](OC)C=CC=C(C)C2,756 (active)
3,COc1cc2cc(C(=O)N3C[C@@H](CCl)c4c3cc(O)c3ccccc43)[nH]c2c(OC)c1OC,654 (active)
4,CC[C@H](C)[C@@H]([C@@H](CC(=O)N1CCC[C@H]1[C@H](OC)[C@@H](C)C(=O)N[C@H](C)[C@@H](O)c1ccccc1)OC)N(C)C(=O)[C@@H](NC(=O)[C@@H](NC)C(C)C)C(C)C (H-[NMeV]V[Dil][Dolaproine]-X1),816 (active)
5,COc1cc2cc(c1Cl)N(C)C(=O)C[C@H](OC(=O)[C@H](C)N(C)C(=O)CCC(C)(C)S)[C@]1(C)OC1[C@H](C)C1C[C@@](O)(NC(=O)O1)[C@H](OC)/C=C/C=C(\C)C2 (stereo partly specified),777 (active)
6,CC[C@H](C)[C@@H]1NC(=O)CNC(=O)[C@H]2Cc3c([nH]c4cc(O)ccc34)S(=O)C[C@H](NC(=O)CNC1=O)C(=O)N[C@@H](CC(N)=O)C(=O)N1C[C@H](O)C[C@H]1C(=O)N[C@@H]([C@@H](C)[C@@H](O)CO)C(=O)N2 (stereo partly specified),992 (active)
7,COc1cccc2c1C(=O)c1c(O)c3c(c(O)c1C2=O)C[C@@](O)(C(=O)CO)CC3OC1CC(N2CCOC(OC)C2)C(O)C(C)O1 (stereo partly specified),666 (active)
8,CC[C@H](C)[C@H](NC(=O)[C@H]1CCCCN1C)C(=O)N(C)[C@H](C[C@@H](OC(C)=O)c1nc(C(=O)N[C@@H](Cc2ccccc2)C[C@H](C)C(=O)O)cs1)C(C)C,793 (active)
9,COc1cc2cc(c1Cl)N(C)C(=O)C[C@H](OC(=O)[C@H](C)N(C)C(=O)CCS)[C@]1(C)OC1[C@H](C)C1C[C@@](O)(NC(=O)O1)[C@H](OC)/C=C/C=C(\C)C2 (stereo partly specified),817 (active)
10,CC[C@H](C)[C@@H]([C@@H](CC(=O)N1CCC[C@H]1[C@H](OC)[C@@H](C)C(=O)N[C@@H](Cc1ccccc1)C(=O)O)OC)N(C)C(=O)[C@@H](NC(=O)[C@H](C(C)C)N(C)C)C(C)C (NMe2Val-V[Dil][Dolaproine]F-OH),932 (active)
11,CC[C@H](C)[C@H](NC(=O)[C@H]1CCCCN1C)C(=O)N(C)[C@H](C[C@@H](OC(C)=O)c1nc(C(=O)O)cs1)C(C)C,982 (active)
